Assay results as given in PubChem BioAssay.
Active and inactive are the calls of the source.

Molecular target: Luciferin 4-monooxygenase (Photinus pyralis) (UniProt P08659)
Assay: inhibition of purified Photinus pyralis luciferase – biochemical, luminescence, purified enzyme, 2006 set, primary screen (AID 1141);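 further: cell-free assay with purified firefly luciferase at 100 ng per well in PBS; test concentration not given here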
Conditions: purified firefly luciferase, SteadyGlo luminescence, 30 min; higher = more signal, called active from +8 up or from −8 down

Luciferin 4-monooxygenase (Photinus pyralis), sequence (P08659 whole entry, looked up): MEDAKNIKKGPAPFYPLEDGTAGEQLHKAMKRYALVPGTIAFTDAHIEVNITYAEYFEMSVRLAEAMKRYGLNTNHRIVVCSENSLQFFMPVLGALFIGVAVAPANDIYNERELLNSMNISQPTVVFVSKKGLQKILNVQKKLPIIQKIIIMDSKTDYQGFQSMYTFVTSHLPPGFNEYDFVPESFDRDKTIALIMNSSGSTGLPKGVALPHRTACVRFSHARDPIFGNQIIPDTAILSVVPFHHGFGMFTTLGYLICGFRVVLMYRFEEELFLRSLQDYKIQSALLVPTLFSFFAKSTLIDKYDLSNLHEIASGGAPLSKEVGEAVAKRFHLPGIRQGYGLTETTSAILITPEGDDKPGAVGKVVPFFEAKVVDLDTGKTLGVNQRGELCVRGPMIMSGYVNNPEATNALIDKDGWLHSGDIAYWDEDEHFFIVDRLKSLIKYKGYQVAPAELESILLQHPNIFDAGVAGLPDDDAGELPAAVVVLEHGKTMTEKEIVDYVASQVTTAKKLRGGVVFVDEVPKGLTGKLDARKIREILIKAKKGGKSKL

z-score, inactive:
COCCOC(=O)N1C(=O)[C@@]2(c3cc(C#CCC(C(=O)OC)C(=O)OC)ccc31)[C@H](c1ccccc1OCCO)N1[C@H](c3ccccc3)[C@H](c3ccccc3)OC(=O)[C@H]1[C@@H]2C(=O)N1CCN(c2ncccn2)CC1 0.505
C=CCC(OC(C)=O)[C@@H]1[C@@H](N(Cc2ccc(-c3ccccc3)cc2)C(=O)c2cccc3ccccc23)c2cc(OCCCO)ccc2N1C(=O)c1ccc(-c2ccccc2)cc1 (stereo not given in full) -0.52
O=C(NCCO)C1=C[C@H](Oc2ccccc2I)[C@@H](O)[C@H](N(Cc2ccco2)C(=O)Cc2ccccc2)C1 0.341
C#C[C@H](O[Si](C#Cc1ccc(Oc2ccccc2)cc1)(C(C)C)C(C)C)c1ccccc1 0.0848
CC1CC/C=C\[C@H]2OC34C=CCN(Cc5ccccc5)C(=O)[C@H]3N(CCCO)C(=O)[C@@H]4C2C(=O)O1 (stereo not given in full) -0.483
CCOC(=O)C[C@H]1[C@H](OC(=O)c2ccc(C(=O)c3ccccc3)cc2)[C@@H](NC(=O)c2ccccc2)c2cc(OCCCO)ccc2N1C(=O)Cc1ccc(OC)cc1 -0.863
CC(C)CNC(=O)[C@@]1(Cc2ccccc2I)c2ccccc2C(=O)N(C2CCCCC2)[C@H]1c1ccc(CO)cc1 0.258
Cc1ccc(S[C@]2(C(=O)NCCCN(C)C)CC(=O)N(Cc3ccccc3C(F)(F)F)[C@@H]2c2ccc(CO)cc2)cc1 -0.903
C=CC[C@]1(C(=O)NCCCOC)N=C(c2ccc(OCCCO)cc2)O[C@H]1c1ccccc1CN=[N+]=[N-] -0.529
Cc1ccc(S[C@]2(C(=O)NCCCN(C)C)CC(=O)N(Cc3cc(C(F)(F)F)cc(C(F)(F)F)c3)[C@@H]2c2ccc(CO)cc2)cc1 -0.303
CCCC[C@H]1OB(O)C[C@H]2C1=C(COC)Cn1c(=O)n(-c3ccccc3)c(=O)n12 0.382
COc1ccc(/C=C/C=O)cc1 -0.756
NC(=O)NCC#Cc1ccc2c(c1)[C@]1(C(=O)N2)[C@H](c2ccccc2OCCO)N2[C@H](c3ccccc3)[C@H](c3ccccc3)OC(=O)[C@H]2[C@@H]1C(=O)Nc1nc2ccccc2s1 0.302
C=CCC(OC(C)=O)[C@@H]1[C@@H](N(Cc2ccc(-c3ccccc3)cc2)C(=O)c2ccc(-c3ccccc3)cc2)c2cc(OCCCO)ccc2N1C(=O)Cc1ccc2ccccc2c1 (stereo not given in full) -0.785
Cc1ccc(N2C(=O)c3ccccc3[C@@H](C(=O)NC3CC3)[C@@H]2c2ccc(CO)cc2)nc1 0.309
COCCCNC(=O)[C@@]1(C)c2ccccc2C(=O)N(C(C)C)[C@H]1c1ccc(CO)cc1 -0.336
COC(=O)[C@@]1(Cc2ccc(OC)cc2)[C@@H]2C(=CC(=O)[C@H]2CC(=O)C(=O)N2CCCC2)CN1C(=O)c1ccccc1 0.826
C=C(COC)/C(=C/C[C@@H](OC(=O)c1ccncc1)c1ccc(CO)o1)c1cc(C(=O)OC)ccc1OC -1.83
NC(=O)NCC#Cc1ccc2c(c1)[C@]1(C(=O)N2)[C@H](C(=O)Nc2nc3ccccc3s2)[C@H]2C(=O)O[C@H](c3ccccc3)[C@H](c3ccccc3)N2[C@@H]1c1ccccc1OCCO -0.921
COc1ccc(C(=O)Nc2ccc(CN3C(=O)[C@]4(O[C@H](CCO)[C@@H]([Si](C)(C)c5ccc(OC)cc5)[C@@H]4C)c4ccccc43)cc2)cc1 0.362
COc1cc2c(cc1OC)CN(C(=O)[C@@H]1[C@H]3C(=O)O[C@H](c4ccccc4)[C@H](c4ccccc4)N3[C@H](c3ccc(O)cc3)[C@@]13C(=O)Nc1ccccc13)CC2 0.81
COC(=O)[C@@]1(Cc2ccc(F)cc2)[C@H]2c3cc(C(=O)N4CCCC4)n(CCCNc4ncc(C(F)(F)F)cc4Cl)c3C[C@H]2CN1C(=O)c1ccccc1 1.37
[N-]=[N+]=Nc1ccccc1[C@@H]1OC(c2ccc(OCCCO)cc2)=N[C@]1(Cc1ccccc1)C(=O)N1CCOCC1 -5.98
C=CCC(OC(C)=O)[C@@H]1[C@@H](N(Cc2ccc(-c3ccccc3)cc2)C(=O)Cc2ccc(OC)cc2)c2cc(OCCCO)ccc2N1C(=O)Cc1ccc2ccccc2c1 (stereo not given in full) -0.358
CC1(C)C2C=C(C(O)C3C=CC4C(=O)NC(=O)C4N3Nc3ccc(Cl)cc3Cl)C[C@@H]1C2 (stereo not given in full) 0.155
CO[C@H]1O[C@H](CO)[C@@H](OC(=O)Nc2cccc(F)c2)[C@H](OC(=O)Nc2ccccc2)[C@@H]1OC(=O)Nc1ccccc1 0.0107
COc1ccc(C(O)C2C=CC3C(=O)N(Cc4ccccc4)C(=O)C3N2n2cnnc2)cc1OCc1ccccc1 (stereo not given) 1.77
COC(=O)[C@@]1(Cc2ccc(OC)cc2)[C@H]2c3cc(C(=O)N4CCCC4)n(Cc4ccc(C)c(F)c4F)c3C[C@H]2CN1C(=O)c1ccccc1 1.44
CC(=O)NCCCC[C@@H]1NC(=O)[C@H]2C[C@@H](C(=O)NCCCCCCNC(=O)CS)[C@@H](c3ccc(O)cc3)N2C1=O -0.644
COCCOC(=O)N1C(=O)[C@@]2(c3cc(C#CC4(O)CCCCCC4)ccc31)[C@H](c1ccc(OCCO)cc1)N1[C@H](c3ccccc3)[C@H](c3ccccc3)OC(=O)[C@H]1[C@@H]2C(=O)N1CCN(c2ncccn2)CC1 -0.606
CCCCCN1CC=CC23O[C@@H]4/C=C\CCC(C)OC(=O)C4[C@H]2C(=O)N(C(C)CO)[C@@H]3C1=O (stereo not given in full) -0.078
COc1ccc(C#Cc2ccc3c(c2)[C@]2(C(=O)N3)[C@H](C(=O)NC[C@H](O)c3ccccc3)[C@H]3C(=O)O[C@H](c4ccccc4)[C@H](c4ccccc4)N3[C@@H]2c2ccc(O)cc2)cc1 0.656
COc1ccc(C#Cc2ccc3c(c2)[C@]2(C(=O)N3)[C@H](c3ccccc3OCCO)N3[C@H](c4ccccc4)[C@H](c4ccccc4)OC(=O)[C@H]3[C@@H]2C(=O)Nc2nc3ccccc3s2)cc1 -1.36
CN1C(=O)C2C=CC(C(O)c3ccco3)N(Nc3ccccc3)C2C1=O (stereo not given) 0.0206

z-score, active:
[N-]=[N+]=Nc1ccccc1[C@@H]1OC(c2ccc(OCCCO)cc2)=N[C@]1(CCS(=O)(=O)c1ccccc1)C(N)=O -13.5
